Source: PubChem (University of Kansas High Throughput Screening Laboratory)
Shown is part of a subset that was picked to be rich in hits.
Pf apPOL inh = Pf-apPOL DNA polymerase inhibition. Recombinant Pf-apPOL, molecular beacon fluorescence, 1.5 h. inhibition, % at 10 µM. 0.25% of 210,000 active
mHTT CaM bind = disrupts binding of mutant huntingtin to calmodulin. AlphaScreen His-mHTT/GST-CaM binding, luminescence. inhibition, % at 15 µM. 3.6% of 190,000 active
Of the large screens only hits and unclear results are named; the others gave an inactive call; ! = a repeat was not active. Cut-off read from the data, not from the text of the source: active = inhibition above about 50%; inactive = the rest.

OC(C#CC(O)(c1ccccc1)c1ccccc1)(c1ccccc1)c1ccccc1	none (no result: mHTT CaM bind)
CC(C)Cc1ccc(C(=O)NCC2OCCc3ccccc32)cc1 (stereo not given)	none
O=C(O)C1Nc2c(Cl)cc(Cl)cc2C2C=CCC12 (stereo not given)	mHTT CaM bind 95 (no result: Pf apPOL inh)
COc1ccc(CNc2ccccc2F)cc1OCc1ccccc1	none
CCCc1noc(-c2cccnc2N2CCCN(C(=O)c3ccccc3OCC)CC2)n1	none
COc1ccc(OC)c(NC(=O)C2CCc3sc(C(=O)N4CCCC4)cc3C2)c1 (stereo not given)	none
COc1ccc(-c2n[nH]c(C)c2Oc2ccccc2)c(O)c1OC	none
CSc1nc2n(n1)C(c1ccc([N+](=O)[O-])cc1)C(C(=O)Nc1ccc(C)cc1C)=C(C)N2 (stereo not given)	none
O=C(Nc1ccc(N2CCCN(Cc3ccccc3)CC2)nc1)c1ccccc1F	none
COc1ccccc1CC(=O)N1CCN(c2ccccn2)CC1	none
O=C1C=C(c2ccccc2)CC(c2cccs2)C1n1nnc2ccccc21 (stereo not given)	none
CN1/C(=C\C(C[N+](=O)[O-])c2ccc3c(c2)OCO3)C(C)(C)c2ccccc21 (stereo not given)	mHTT CaM bind 83.0
CCC1=NN(C(=O)c2cccc(Cl)c2)C(O)(c2ccc(Br)cc2)C1 (stereo not given)	mHTT CaM bind 89
Cn1c(=O)c2c(nc(Oc3ccc(F)cc3)n2Cc2ccc(Cl)cc2)n(C)c1=O	none
Cc1ccc(NC(=O)Cc2ccccc2)c(C)c1	none
CCOC(=O)c1ccc(NC(=O)N2CCC3(CC2)Nc2cc(F)ccc2-n2cccc23)cc1	mHTT CaM bind 56
O=C(Nc1ccc(F)cc1)C1(S(=O)(=O)c2ccc(Cl)cc2)CC1	none
O=C1CSC(c2cn(-c3ccccc3)nc2-c2ccccc2)N1Cc1ccco1 (stereo not given)	mHTT CaM bind 59
COc1cc(C)ccc1S(=O)(=O)NCc1cccs1	none
CCOc1ncccc1C(=O)Nc1ccc(Cl)cc1	none
COc1ccc(-n2nc3ccc(NC(=O)c4ccc(OC)c(Cl)c4)cc3n2)cc1	none
Cc1ccc(NC(=O)c2cc(N3C(=O)C=CC3=O)ccc2Cl)cc1C	mHTT CaM bind 92
Cc1c(Cl)c(C)c(C=O)c(O)c1Br	mHTT CaM bind 79
CCOc1ccccc1C1CC(c2ccc(I)cc2)Nc2ncnn21 (stereo not given)	mHTT CaM bind 54
COc1ccc(C2CC(=O)C3=C(C2)Nc2ccccc2NC3c2ccc(N(C)C)cc2)cc1OC (stereo not given)	mHTT CaM bind 52
S=C(NCCc1ccccc1)NN=Cc1ccccc1Cl	none (no result: mHTT CaM bind)
CN(C)c1ccc(Nc2nc(-c3ccc(Cl)c(Cl)c3)cs2)cc1	mHTT CaM bind 82
Cc1nc(C(C)C)c(Cc2ccc(F)cc2)c(N2CCN(C(=O)N(C)C)CC2)n1	none
ClC(Cl)(Cl)CCCCn1nnc2ccccc21	mHTT CaM bind 100
COc1cc([N+](=O)[O-])cc2c1NC(c1ccc(Br)cc1)C1CC=CC21 (stereo not given)	none
COc1ccc(C=C2C(=O)OC3(CCCCC3)OC2=O)cc1OC	none
Cc1ccc(-c2csc(N)n2)c(C)c1	none
CCOc1ccc(C2Oc3c(cc(Br)cc3OC)C=C2[N+](=O)[O-])cc1OC (stereo not given)	none
Cc1ccc(C)c(NS(=O)(=O)c2cn(C)c3ncccc23)c1	Pf apPOL inh 91, mHTT CaM bind 55
Cc1ccccc1C(=O)N1CCCC(c2ccnc(Nc3cccc(F)c3)n2)C1 (stereo not given)	mHTT CaM bind 99.5
OCCNCCOc1ccc(Br)cc1Cl	mHTT CaM bind 99.9
Cc1nc(-c2ccc(F)cc2)nc2c1CCC(=O)N2CC1COCCO1 (stereo not given)	none
O=C1C2CC=C(Cl)CC2C(=O)N1CNc1ccccc1 (stereo not given)	none
CN1CCN(c2ncncc2N2CCC(C(=O)NCc3ccccc3Cl)CC2)CC1	none
O=C(COc1ccc(Br)cc1Cl)N1CCN(c2ccccc2)CC1	none
CC(=O)NC(Oc1ccc(/C=C2/C(=O)N(c3ccccc3)N=C2C)cc1)C(Cl)(Cl)Cl (stereo not given)	none
CC[C@@H]1CC=C[C@H]2[C@H]1C(=O)N(Cc1ccccc1)[C@H]2c1ccc(C(F)(F)F)cc1	mHTT CaM bind 71
O=C(NCc1cccnc1-c1ccccc1)c1ccsc1	none
COc1ccccc1N1C(=O)C=C(c2ccc(Cl)cc2)C1=O	none
CC(=NOC(=O)c1ccccc1)c1csc(COc2ccc(Cl)cc2)n1	none (no result: mHTT CaM bind)
O=C(C1CC1)N1CCN(c2cc(Oc3cccc(F)c3)ncn2)CC1	none
Cc1cc(NS(=O)(=O)c2ccc(NC(=O)C3C(C=C(Cl)Cl)C3(C)C)cc2)nc(C)n1 (stereo not given)	mHTT CaM bind 62
O=C(CSCc1ccccc1)Nc1nnc(-c2ccsc2)o1	none
CC(C)N1CC2=C(OC(N)=C(C#N)C2c2cccs2)/C(=C/c2cccs2)C1 (stereo not given)	mHTT CaM bind 66 (no result: Pf apPOL inh)
